In paper PMC4336329 (PLoS ONE, 2015):
The whole screen tested about 310,000 compounds, of which about 14,000 (4.5%) showed an effect of 50% or more. Effects have a minus sign here. The full list was thinned out, with strong results kept by preference.

Molecular target: human ether-à-go-go-related gene (hERG) potassium channel (human, UniProt Q12809)
Assay: primary screen, population patch clamp on CHO cells stably expressing hERG; higher = less effect of the substance
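Further: peak tail current of the secondary pulse compared with the same well before compound.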

Sequence of human ether-à-go-go-related gene (hERG) potassium channel (Q12809 whole entry, looked up): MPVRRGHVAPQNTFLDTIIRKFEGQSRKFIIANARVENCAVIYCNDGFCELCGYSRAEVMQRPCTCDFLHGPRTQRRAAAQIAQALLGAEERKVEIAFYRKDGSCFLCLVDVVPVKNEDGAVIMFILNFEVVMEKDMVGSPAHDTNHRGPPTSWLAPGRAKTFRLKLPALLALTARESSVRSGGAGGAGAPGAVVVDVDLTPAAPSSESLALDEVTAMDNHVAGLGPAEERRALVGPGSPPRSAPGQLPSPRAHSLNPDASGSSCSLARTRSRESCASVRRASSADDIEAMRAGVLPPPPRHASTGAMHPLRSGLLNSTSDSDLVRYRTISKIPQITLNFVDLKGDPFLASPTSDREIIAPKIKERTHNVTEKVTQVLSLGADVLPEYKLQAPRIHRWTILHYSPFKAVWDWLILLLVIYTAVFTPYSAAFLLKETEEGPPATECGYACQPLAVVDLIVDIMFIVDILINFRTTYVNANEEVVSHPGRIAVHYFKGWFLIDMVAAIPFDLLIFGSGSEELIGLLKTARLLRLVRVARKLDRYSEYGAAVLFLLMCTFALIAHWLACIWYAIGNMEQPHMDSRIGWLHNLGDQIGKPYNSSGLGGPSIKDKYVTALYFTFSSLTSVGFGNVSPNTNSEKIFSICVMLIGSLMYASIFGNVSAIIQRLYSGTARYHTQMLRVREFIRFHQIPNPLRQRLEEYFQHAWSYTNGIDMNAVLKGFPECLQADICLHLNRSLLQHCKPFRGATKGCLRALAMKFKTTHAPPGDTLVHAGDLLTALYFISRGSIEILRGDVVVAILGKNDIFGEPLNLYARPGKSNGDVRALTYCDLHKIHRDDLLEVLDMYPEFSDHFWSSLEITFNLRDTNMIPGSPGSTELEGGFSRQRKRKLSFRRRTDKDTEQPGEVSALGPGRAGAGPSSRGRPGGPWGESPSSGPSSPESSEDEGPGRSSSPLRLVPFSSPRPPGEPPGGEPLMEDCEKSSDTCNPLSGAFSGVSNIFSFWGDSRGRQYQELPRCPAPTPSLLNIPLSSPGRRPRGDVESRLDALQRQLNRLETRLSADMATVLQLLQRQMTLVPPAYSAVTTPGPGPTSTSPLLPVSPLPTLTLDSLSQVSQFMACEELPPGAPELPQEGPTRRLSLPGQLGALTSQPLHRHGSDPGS

| Compound | hERG current change (%, negative = inhibition) at 10uM [%] |
| --- | --- |
| Cc1ccc(C(=O)N/C(=C\c2ccccc2)C(=O)NCCCn2ccnc2)cc1 | -84.8 |
| Br.O=C(CN1C2=NCCN2c2ccccc21)c1ccc2c(c1)OCO2 | -60.9 |
| COc1ccc(OC)c(-c2nn(-c3ccccc3)cc2C(=O)NCC(c2cccs2)N2CCOCC2)c1 (stereo not drawn) | -30.2 |
| CCC(C)(C)n1nnnc1C(c1ccc(C)cc1)N1CCN(C(=O)c2ccco2)CC1 (stereo not drawn) | -45.8 |
| COc1ccc(/C=C(\NC(=O)c2ccccc2)C(=O)OCC2CCCN3CCCCC23)cc1OC (stereo not drawn) | -40.7 |
| C=CCNC(=O)c1ccc(C(=O)c2ccccc2)cc1 | -27.8 |
| O=C(NCCCN1CCN(c2cccc(Cl)c2)CC1)C1(S(=O)(=O)c2ccc(Cl)cc2)CC1 | -71 |
| OC1(C(F)(F)F)CC(c2ccc3ccccc3c2)=NO1 (stereo not drawn) | 4.45 |
| CCOC(=O)CSc1nc2ccccc2c(=O)n1Cc1ccco1 | -18.1 |
| CC1CCc2cc(F)cc3c(O)c(C(=O)NCCN(C)C)c(=O)n1c23.Cl (stereo not drawn) | -1 |
| CC1CCCN(CCCNC(=O)CCn2nc(-c3ccccc3)ccc2=O)C1 (stereo not drawn) | -39 |
| CCn1c(N2CCN(S(=O)(=O)c3ccc(Cl)cc3)CC2)nc2ccccc21 | -48.4 |
| CCOC(=O)C1CCN(CCC(=O)Nc2cccc(Cl)c2)CC1 | -67.1 |
| O=C(C1CCCN(S(=O)(=O)c2ccc(F)cc2)C1)N1CCCCC1 (stereo not drawn) | 6.09 |
| CC(=O)NCC1CCCN(Cc2cn(-c3ccccc3)nc2-c2ccc3c(c2)OCO3)C1 (stereo not drawn) | -45.9 |
| C=CCn1c(SCC2CCCCO2)nc2sc(CC)cc2c1=O (stereo not drawn) | -2.19 |
| COc1ccc2oc(C(=O)Nc3nccs3)c(C)c2c1 | 16.7 |
| CCC(C)NC(=O)c1cn(CC)c2cc(N3CCN(C(=O)c4ccco4)CC3)c(F)cc2c1=O (stereo not drawn) | -55.2 |
| CC1CCN(CCOc2ccc(C(=O)c3ccccc3)cc2)CC1.O=C(O)C(=O)O | -47.5 |
| Cc1ccc2cc3cc(C(=O)NCCCN4CCCC4)oc3nc2c1 | -15.5 |
| O=C(COC(=O)C1C2CC3OC(=O)C1C3C2)Nc1ccc(F)cc1 (stereo not drawn) | 13.2 |
| OC(COc1ccc(Br)cc1)CN1CCN(c2ccccc2)CC1 (stereo not drawn) | -21.2 |
| Cc1ccc(C(=O)N2CCN(C(=O)c3ccccc3)C2c2ccc(N(C)C)cc2)cc1 (stereo not drawn) | -50.8 |
| COc1cc(O)c(C(CCN2CCOCC2)c2ccc(N(C)C)cc2)c(OC)c1 (stereo not drawn) | 7.96 |

| Compound | hERG current change (%, negative = inhibition) at 10uM [%] |
| --- | --- |
| Cc1cccc(C(=O)NCC(=O)OCC(=O)N(C)CC(=O)Nc2ccccc2Cl)c1 | -40.5 |
| CCN(CC)CCCNC(=O)c1nn(-c2cccc(OC)c2)c(=O)c2ccccc12 | -70.6 |
| Br.CCn1c(=N)n(CC(=O)c2ccc(OC)c(OC)c2)c2ccccc21 | -13.7 |
| CN(CCOc1ccc(Cl)cc1)C(=O)c1cc(S(=O)(=O)N2CCOCC2)ccc1N1CCCC1 | -63.7 |
| O=C(/C=C/Nc1ccccc1F)c1cccs1 | 1.08 |
| O=C(CCCc1nc(-c2ccc(Cl)cc2)no1)NC1CCCC1 | -1.19 |
| Cc1cc(C(=O)NCC(=O)OCC(=O)NCCc2ccccc2)ccc1[N+](=O)[O-] | -16.9 |
| CCOc1ccc(NC(=S)N(CCCN2CCCC2)Cc2cccn2Cc2ccc(Cl)cc2)cc1 | -58.4 |
| COC(=O)c1sc(N)c(C(=O)OC)c1COC(=O)c1c(C)noc1C | -3.57 |
| CC12CCC(=O)N1C(C(=O)Nc1ccccc1N1CCCCC1)CS2 (stereo not drawn) | -15.9 |
| Cc1cc2cc(CNC(=O)c3cccc([N+](=O)[O-])c3)ccc2[nH]1 | -25.3 |
| CC(C(=O)NCCCn1ccnc1)(c1ccccc1)c1ccccc1.Cl | -73.1 |
| CCN(CC)CCNC(=O)c1cc2c(-c3ccc(Cl)cc3)nn(C)c2s1 | -69.6 |
| O=S(=O)(NC1CCCCC1Sc1ncccn1)c1ccccc1 (stereo not drawn) | -5.72 |
| CCOC(=O)C1(Cc2ccc(OC)cc2)CCN(C(=O)c2sc(C)nc2C)CC1 | 1.86 |
| Cc1ccc(-n2nnc3c(=O)n(CC(=O)N4CCOCC4)cnc32)cc1 | -3.25 |
| CC(C)CCNC(=O)C1CCC(=O)N1CCc1ccccc1 (stereo not drawn) | 9.14 |
| COc1ccc(/C=C/c2nc(-c3ccccc3O)n[nH]2)cc1OC | 12.1 |
| CC(C)C(=O)N1CCN(CCN=CC2=C(O)CC(c3ccco3)CC2=O)CC1 (stereo not drawn) | 0.717 |
| Cc1ccc(S(=O)(=O)Cc2ccc(C(=O)N3CCCC3)o2)cc1 | -6.89 |
| O=C(NCCc1ccc(Cl)cc1)c1cccs1 | -3.58 |
| Cc1cccc(C(=O)NCC(=O)NC2CCN(Cc3ccccc3)CC2)c1 | -7.99 |
| Cc1ccc(S(=O)(=O)c2cc3c(=O)n4ccccc4nc3n(CC3CCCO3)c2=N)cc1C (stereo not drawn) | -50.8 |
| Cc1nc2ncnn2c(C)c1CCC(=O)N1CCCCC1 | -2.79 |
